Vif imaging = HIV Vif inhibition | HEK293T cells, Vif self-association by quenched fluorescence, imaging, 24 h | inhibition, % at 7.49 µM | hit rate 0.35% among 340,000 | AID 602346; in the data active = inhibition above about 50%, passing the limit was not always enough; inconclusive = no clear call, values can overlap the other calls; inactive = below about 31%
CFTR F508del cor = correctors of CFTR F508del function in bronchial epithelial cells. hit rate 0.36% among 350,000. AID 720511. activity (quench increase), % at 7.58 µM. CFBE cells, YFP halide quenching; stimulated with forskolin plus potentiator P3; % fluorescence drop versus neutral controls;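 active = mean added fluorescence quench of at least 8% versus neutral control, with both replicates also reaching 8%; inconclusive = only one of the mean or replicate conditions met; inactive = mean below 8% and not both replicates reaching 8%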;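 note: cells transiently co-express mutant CFTR-F508del with the halide-sensitive YFP; corrector assay measuring rescue of mutant channel to the surface after 24 h compound exposure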
FGF22 binding = binders of recombinant human FGF22 by thermal shift | AID 651658 | hit rate 1.5% among 340,000 | activity (Tm shift, normalised), % at 9.99 µM | SYPRO orange fluorescence; percent of sucrose octasulfate shift, DMSO zero;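 active = mean Tm shift, scaled 0 neutral to 100 positive control, at about 1.3% or above, every replicate too, limit read from the data; inconclusive = no clear call, values can overlap the other calls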
Target sequence (Q9HCT0 whole entry, looked up): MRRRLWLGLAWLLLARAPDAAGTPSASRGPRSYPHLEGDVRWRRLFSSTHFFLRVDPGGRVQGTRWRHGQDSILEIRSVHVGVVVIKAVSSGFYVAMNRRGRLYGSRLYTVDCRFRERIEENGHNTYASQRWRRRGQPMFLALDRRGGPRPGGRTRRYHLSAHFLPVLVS
Numbers without * were called inactive; ? = inconclusive; . = no result given; ! = a repeat was not active. Rows were chosen to be rich in hits. Some 1.7% of all compounds tested hit in one or more screens of this group.

SMILES | Vif imaging | CFTR F508del cor | FGF22 binding
CC(Oc1ccc(Cl)cc1Cl)c1ccnc2nc(N3CCOCC3)nn12 (stereo not drawn) | -17 | 1 | 0
CCS(=O)(=O)Nc1ccc2c(c1)C(=O)N(C)C[C@H](OC)[C@H](C)CN(C(=O)NC(C)C)[C@@H](C)CO2 | . | -1 | 0
COc1ccc(/C=C/C(=O)Nc2cc(S(=O)(=O)N3CCCCC3)ccc2N2CCCCC2)cc1OC | -7 | . | .
CC(C)NC(=O)N(C)C[C@H]1Oc2c(NC(=O)Nc3ccc4c(c3)OCO4)cccc2C(=O)N([C@@H](C)CO)C[C@H]1C | . | -5 | 0
Cc1ccc(OCC(=O)Nc2ccc3c(c2)ncn3C)cc1 | 11 | 22* | 0
CN(C)c1nc(NCc2ccccc2)nc(SCC(=O)Nc2ccc(Cl)c(Cl)c2)n1 | -5 | . | .
C[C@@H]1CN([C@H](C)CO)C(=O)c2cc(NC(=O)CCCN(C)C)ccc2O[C@@H]1CN(C)S(=O)(=O)c1ccccc1 | . | -2 | 0
CC(C)c1ccc(C(=O)OCC(=O)c2c(N)n(C)c(=O)n(C)c2=O)cc1 | 7 | -5 | -1
CN(C)CCNC(=O)c1cccc2nc3c(ccc4ccccc43)nc12 | -9 | 19* | 0
CC(=O)Oc1ccc(N(C(C)=O)S(=O)(=O)c2cccs2)cc1 | 24 | . | .
O=[N+]([O-])c1cccc(N/N=C/c2cccc(O)c2O)c1 | 64* | 5 | 1
CCCn1c(N)c(N(CCOC)C(=O)/C=C/c2ccc(C(=O)OC)cc2)c(=O)[nH]c1=O | 0 | -2 | 43*
C[C@@H]1CN([C@H](C)CO)S(=O)(=O)c2ccc(C#CC3(O)CCCC3)cc2O[C@@H]1CN(C)C(=O)Nc1cccc(F)c1 | . | 0 | 1
COCCNC(=O)[C@@H]1[C@@H](CO)[C@@H]2Cn3c(ccc(C4=CCCCC4)c3=O)[C@H]1N2C(=O)C1CCCC1 | . | 1 | .
FC(F)(F)c1ccccc1CNCc1ccncc1 | -5 | 0 | 0
Cc1ccc(S(=O)(=O)Nc2ccc3c(c2)C(=O)N([C@@H](C)CO)C[C@H](C)[C@H](CN(C)S(=O)(=O)c2ccc(C)cc2)OCCCC[C@@H](C)O3)cc1 | . | 9.1* | 0
Oc1ccccc1N=Cc1c(O)ccc2oc3c(c12)CCCC3 | -7 | 1 | 0
O=C(c1ccccc1)c1cnc[nH]1 | 0 | 1 | 0
COc1ccc(S(=O)(=O)Nc2ccc3c(c2)C(=O)N([C@@H](C)CO)C[C@@H](C)[C@H](CN(C)S(=O)(=O)c2ccc(C)cc2)OCCCC[C@@H](C)O3)cc1 | . | 2 | -1
CO/N=C/C(C#N)=C/c1ccc(OC)cc1 | 4 | 3 | 44*
Cc1ccccc1NC(=O)CNc1ccc(Cl)c(C(F)(F)F)c1 | 0 | . | .
COc1ccc(-c2nc3c(C(=O)NCCN(C)C)cccc3c3ccccc23)cc1 | 0 | 11* | 0
Cc1ccccc1CSCC(=O)NCCSc1ccccn1 | -9 | -2 | 44*
C[C@@H]1CCCCO[C@H](CN(C)C)[C@@H](C)CN([C@@H](C)CO)C(=O)c2cc(NC(=O)c3ccncc3)ccc2O1 | . | 1 | .
COc1cccc(NC(=S)/C(=C(\[O-])c2ccc([N+](=O)[O-])cc2)[n+]2ccccc2)c1 | 1 | 1 | 43*
SMILES | Vif imaging | CFTR F508del cor | FGF22 binding
COc1ccc(C2(CNC(=O)C(=O)Nc3ccc(C)cc3)CCOCC2)cc1 | -8 | -1 | 43*
C[C@@H]1CCCCO[C@H](CN(C)Cc2ccc3c(c2)OCO3)[C@H](C)CN([C@H](C)CO)C(=O)c2cc(NC(=O)Nc3cccc4ccccc34)ccc2O1 | . | -3 | -1
O=C(O)c1ccc(S(=O)(=O)c2ccc3c(c2)C(=O)N(c2ccc(Br)cc2)C3=O)cc1 | 66* | -1 | 0
COc1cccc(-c2ccc([C@@H]3[C@H](CO)N4C(=O)CN(C(=O)C5CCC5)C[C@@H]34)cc2)c1 | . | 3 | .
CCOC(=O)CN1C(=O)S/C(=C\c2ccc(-c3cccc(C(=O)O)c3C)o2)C1=O | -4 | -2 | 0
CN(Cc1ncc[nH]1)C(=O)CC1C(=O)NCCN1Cc1c(F)cccc1Cl (stereo not drawn) | 2 | 2 | 0
CCOC(=O)c1c(NC(=O)CC2SC(N)=NC2=O)sc(C)c1C (stereo not drawn) | 4 | 2 | 43*
CO[C@@H]1CN(C)C(=O)c2cc(NC(=O)C3CC3)ccc2OC[C@@H](C)N(C(C)=O)C[C@@H]1C | . | -5 | 0
O=C(O)C(=O)Nc1ncn[nH]1 | 4 | -5 | 0
CCC(=O)N1CC2(CCN(Cc3ccc(Cl)cc3)CC2)c2c([nH]c3cc(OC)ccc23)[C@@H]1CO | . | 0 | .
Cc1ccc2c(c1)NC(=O)c1cc([N+](=O)[O-])ccc1O2 | -2 | 0 | 0
C[C@H](CO)N1C[C@H](C)[C@@H](CN(C)S(C)(=O)=O)Oc2c(NC(=O)Nc3ccc(F)cc3)cccc2C1=O | . | 1 | 0
C[C@@H]1CN([C@H](C)CO)C(=O)c2cccc(NC(=O)Nc3ccc4c(c3)OCO4)c2O[C@H]1CN(C)S(=O)(=O)c1ccc(F)cc1 | . | -3 | 0
Cc1nc2ccc(NC(=O)C3COc4ccccc4O3)cc2s1 (stereo not drawn) | 3 | 0 | 0
CCOC(=O)c1cc(NC(=O)C2C3C=CC(O3)C2C(=O)O)cc(C(=O)OCC)c1 (stereo not drawn) | -6 | -3 | 0
Nc1ncnc2c1CN(Cc1ccccc1)CC2 | 16 | -2 | 0
COc1cc(/C=C2/SC(=S)N(Cc3ccccc3)C2=O)ccc1OCC(=O)O | 1 | 3 | 0
O=C(CCN1CCOCC1)Nc1ccc(Cl)cc1 | 74* | 2 | 0
CC(=O)Nc1ccc(NC(=O)[C@@H]2CCCC[C@@H]2C(=O)O)cc1 | 83* | 0 | 0
Nc1ncnc2c1ncn2C1OC(COP(=O)(O)O)C(O)C1O (stereo not drawn) | 66* | 6 | 0
N#C/C(=C/c1ccc(N2CCCCC2)o1)C(=O)Nc1ccc2ccccc2c1 | -6 | 9.6* | 0
CNC(=O)c1ccc(Nc2nnc(-c3ccc(O)cc3)c3ccccc23)cc1 | 17 | . | 0
CC(C)CC#Cc1ccc2c(c1)O[C@@H](CN(C)C(=O)Cc1ccccc1)[C@H](C)CN([C@H](C)CO)S2(=O)=O | . | 2 | -1
C/C=C/c1ccc2c(c1)O[C@H](CN(C)C(=O)c1cccc(F)c1)[C@@H](C)CN([C@H](C)CO)S2(=O)=O | . | 1 | 0
CC(=C/c1ccc(C(C)C)cc1)/C=N/NC(=O)c1ccncc1 | 0 | 2 | 43*
SMILES | Vif imaging | CFTR F508del cor | FGF22 binding
CCCNC(=O)C[C@@H]1CC[C@@H]2[C@H](COC[C@H](O)CN2Cc2cccc(F)c2)O1 | . | -2 | 0
CCOC(=O)/C(C#N)=C/c1cc2ccccc2nc1Cl | . | 0 | 0
Cc1nn(C)c(Cl)c1CN1CCC(CO)(CCOc2ccccc2)CC1 | -5 | -1 | 44*
C[C@@H]1CN([C@H](C)CO)S(=O)(=O)c2ccc(-c3ccncc3)cc2O[C@H]1CN(C)C(=O)Nc1ccc(C(F)(F)F)cc1 | . | 0 | 0
CCCNC(=O)Nc1ccc2c(c1)C(=O)N(C)[C@H]1CC[C@@H](CC(=O)NCC3CCCCC3)O[C@H]1CO2 | . | 3 | 0
O=C(Cc1ccc(Cl)cc1)N1CCC2(CC1)NCCc1[nH]cnc12 | 2 | -1 | 0

Screening data from PubChem BioAssay.
